# TRb-SRC2 inh = qHTS for Inhibitors of the Interaction of Thyroid Hormone Receptor and Steroid Receptor Coregulator 2. Thyroid hormone receptor beta (Homo sapiens), P10828. TRbeta-SRC2 peptide binding, fluorescence polarization; receptor liganded with 1 µM T3. Potency, µM (top dose mostly 106 µM), for the others: at the top dose activity change, negative = inhibition, most hits filed as inhibitors. 0.065% of 280,000 active. AID 1469, 2008;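 further: potency means the concentration at half of the fitted maximal effect; plate controls were bound peptide for no effect and peptide without receptor for full effect; nearly all actives have a fitted effect of over 50% in size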
#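 Assay buffer: 20 mM Tris-HCl, 100 mM NaCl, 10% glycerol, 1 mM EDTA, 0.01% NP-40, 1 mM DTT, 1 uM T3, 5% DMSO; TRb LBD 0.6 uM, Texas Red SRC2 20 nM; FP after 5 hr.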
# TR SRC2 fluor cs = Total Fluorescence Counterscreen for Inhibitors of the Interaction of Thyroid Hormone Receptor and Steroid Receptor Coregulator 2; Potency, µM (top dose mostly 106 µM), for the others: top-dose fluorescence change, negative = quenching; AID 1479, 2009; TRb/SRC2 Texas Red total fluorescence interference; 0.29% of 280,000 active; active means well fitted curve in either direction with a large enough effect; inconclusive means small, poorly fitted or top-dose-only effect; further: potency means the concentration at half of the fitted maximal effect; on the % scale 0 is the no-effect control and ±100 the full control effect
#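 Flags fluorescent or light-absorbing compounds by total fluorescence, S + 2P, at 555 nm excitation and 632 nm emission. Mixture: 20 nM Texas Red SRC2 peptide, 0.6 uM human TRb LBD, 1 uM T3, 5% DMSO; compound exposure 5 h at ambient temperature.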
# KDM4E inh = qHTS Assay for Inhibitors of Human Jumonji Domain Containing 2E (JMJD2E); AID 2147, 2009; JMJD2E catalytic domain, FDH-coupled NADH fluorescence (FDH is formaldehyde dehydrogenase); Lysine-specific demethylase 4E (Homo sapiens), B2RXH2; Potency, µM (doses to about 57.1 µM), without a hit: top-dose activity change, negative = inhibition, actives largely listed as inhibitors; 1.6% of 230,000 active; active means well fitted inhibition curve with a large enough effect, not every such curve was filed as active; inconclusive means small, poorly fitted or top-dose-only effect, or another doubt; inactive means no such curve, though single readings can be large or run the other way;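 further: potency means the concentration at half of the fitted maximal effect; 0% = wells with enzyme and -100% = buffer wells without enzyme; nearly all actives have a fitted effect of over 50% in size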
# Target sequence (B2RXH2 1-337 limits assumed): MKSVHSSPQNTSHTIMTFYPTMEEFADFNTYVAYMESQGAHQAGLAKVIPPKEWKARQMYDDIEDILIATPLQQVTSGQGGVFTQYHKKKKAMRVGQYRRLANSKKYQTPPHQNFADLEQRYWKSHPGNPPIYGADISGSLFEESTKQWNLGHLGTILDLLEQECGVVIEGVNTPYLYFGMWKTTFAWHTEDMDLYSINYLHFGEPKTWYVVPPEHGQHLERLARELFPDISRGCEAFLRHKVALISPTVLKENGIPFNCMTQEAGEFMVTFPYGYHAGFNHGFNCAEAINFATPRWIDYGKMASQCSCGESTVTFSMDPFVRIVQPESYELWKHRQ
# FBPA coupling cs = qHTS Assay for Inhibitors of Fructose-1,6-bisphosphate Aldolase from Giardia Lamblia: Coupling assay counterscreen. AID 2472, 2010. 0.67% of 290,000 active. coupling enzyme system counterscreen, AmpLite Red fluorescence. activity change, negative = inhibition, % at 58.2 µM, hits read low; in the data active means activity change below about -30%; further: on the % scale 0 is the no-effect control and ±100 the full control effect
#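 First, compound is pin-transferred into glyceraldehyde-3-phosphate coupling-enzyme reagent at 57.5 uM final and held 10 min at RT. Next, substrate, coupling system and AmpLite Red are added. After 20 min RT, fluorescence (525/598 nm) is read.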
# HTT aggregate = qHTS Multiplex Assay to Identify Dual Action Probes in a Cell Model of Huntington: Aggregate Formation (GFP) | PC12 HttQ103-GFP aggregates, Acumen cytometry, 40 h | Potency, µM (titrated, usually from 46.1 µM), inactives show at the highest dose activity change, negative = inhibition, usual class: inhibitors | 1.1% of 220,000 active; further: potency means the concentration at half of the fitted maximal effect; on the % scale 0 is the no-effect control and ±100 the full control effect; nearly all actives have a fitted effect of over 60% in size
#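 PC12 cells with ecdysone-inducible HTT exon1 Q103-GFP, induced by 100 nM tebufenozide, given compounds in a concentration series. GFP aggregates (1–25 um, 6 SD above background) counted in lysates by laser-scanning cytometry, 488 nm excitation.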
# HTT ATP protect = qHTS Multiplex Assay to Identify Dual Action Probes in a Cell Model of Huntington: Cytoprotection (ATP); PC12 HTT-Q103 induced, cytoprotection, ATP luminescence, 40 h; Potency, µM (titrated, usually from 56.4 µM), without a hit: cytoprotection (ATP increase), hits mostly activators; 0.14% of 230,000 active; further: potency means the concentration at half of the fitted maximal effect; % of control where 0% means no effect; nearly all actives have a fitted effect of over 45% in size
#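 Readout: ATPlite luminescence (ATP level). Model: stable PC12, inducible Htt exon1 Q103-GFP. Inducer: tebufenozide, 100 nM final. Compounds: dose series. No G418 in medium.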
# Starred values were filed as active, the others as inactive; ? = inconclusive; nt = not tested or not shown; [ ] = another dose, or the depositor's remark. Shown are actives, neighbours in structure and some others; about 2% of the full set was active somewhere. Unless noted, the call rests on the fitted dose curve; in most records, active means well fitted curve in the direction sought with a large enough effect; inconclusive means small, poorly fitted or top-dose-only effect, or another doubt; inactive means no such curve, though single readings can be large; an effect the other way counts as inactive or inconclusive.
SMILES,TRb-SRC2 inh,TR SRC2 fluor cs,KDM4E inh,FBPA coupling cs,HTT aggregate,HTT ATP protect
CCN1CCN(C(=O)Cn2ncc3c4ccccc4n(Cc4c(C)cc(C)cc4C)c3c2=O)CC1,9%,0%,nt,nt,nt,nt
O=c1c(Cc2ccc(Cl)cc2Cl)c(O)ccn1Cc1ccc(Cl)cc1,-4%,-7%,-2%,8,20µM*,-4%[10 µM]
CCc1[nH]nc2c1C(C(C)C)C(C#N)=C(N)O2 (centres undefined),1%,-5%,7%,-4,11µM*,20%[10 µM]
CN(C)c1ccccc1CN1CCCN(Cc2ccccc2N(C)C)C1c1ccncc1,nt,nt,nt,nt,nt,-10%[10 µM]
Clc1cccc(Nc2ncnc3ccc(Br)cc23)c1,-19%,-1%,?,-3,11µM*,-52%
N#Cc1cccc(-n2nnnc2-c2ccccn2)c1,5%,-12%,?,1,11µM*,3%[10 µM]
Cc1ccc2[nH]c3c(N4CCOCC4)ncnc3c2c1,8%,-3%,?,-1,?,-16%
COc1ccc(CNC(=O)Cc2c(C)c3c(cc(C)c4c(C)coc43)oc2=O)cc1OC,-2%,1%,nt,nt,nt,nt
O=S(=O)(c1ccccc1)N1CCC(n2nnc3cc(F)ccc32)CC1,10%,3%,4%,-2,-8%,-12%
Cc1cc(NC(=O)c2ccc(Cn3nc(C)c(Br)c3C)o2)no1,-4%,-6%,5%,1,-4%,-18%
CCC(CC)C(=O)Nc1nnc(SCc2cc(=O)n3cccc(C)c3n2)s1,-5%,-1%,nt,nt,nt,nt
NC(=O)N/N=C/c1c(O)ccc2oc3c(c12)CCCC3,-3%,0%,28µM*,-3,-10%[9.22 µM],12%[10 µM]
Cc1ccc(/C=C2\S/C(=N/S(=O)(=O)c3cccs3)NC2=O)cc1,-5%,-3%,-3%,14,19%[9.22 µM],18%[10 µM]
COc1ccc(NC(=S)NCCN2CCC(C)CC2)cc1Cl,11%,0%,8%,-47*,5%,-16%
CCOc1ccc(CNC(=O)c2ccc3c(c2)sc2nc(-c4ccc(OC)cc4)cn23)cc1,0%,40µM*[quencher],nt,nt,nt,nt
COc1cc(NC(=O)N2CCC3(CC2)Nc2ccccc2-n2cccc23)cc(OC)c1OC,8%,-3%,nt,nt,nt,nt
Cc1ccccc1NC(=O)Cc1cn(C)c2ccccc12,5%,-3%,2%,-9,9%,-1%
On1c2c(c3c4nonc4ccc31)CCCC2,2%,4%,-10%,-60*,-22%,8%[10 µM]
CN(C)CCOc1nc(-c2ccccc2)nc2c1oc1ccccc12,2%,-6%,-5%,-2,22µM*,-44%
Nc1c(S(=O)(=O)O)cc(Nc2ccc(Nc3nc(Cl)nc(Nc4ccc(S(=O)(=O)O)cc4)n3)c(S(=O)(=O)O)c2)c2c1C(=O)c1ccccc1C2=O,10%,22µM*[quencher],-2%,nt,nt,-14%[1.9 µM]
COC(=O)c1ccc(NS(=O)(=O)c2ccc3[nH]c4c(c3c2)CCCCC4)cc1,-7%,?,nt,nt,nt,nt
CN(C)S(=O)(=O)N(CC(=O)Nc1ccc2ccccc2c1)c1ccccc1,-4%,-1%,-4%,-1,?,5.6µM*
CN(C)c1ccc(CN2CCC(C(N)=O)CC2)cc1,17%,-4%,28µM*,2,-7%[9.22 µM],-3%[10 µM]
COc1ccc(S(=O)(=O)c2c(O)c(C)cc(NS(=O)(=O)c3ccc(Cl)cc3)c2C(C)C)cc1,5%,-13%,nt,nt,nt,nt
O=C(CCc1ccccc1)NNC(=O)CCc1ccccc1,nt,nt,nt,4,nt,nt
SMILES,TRb-SRC2 inh,TR SRC2 fluor cs,KDM4E inh,FBPA coupling cs,HTT aggregate,HTT ATP protect
Nc1nnc(-c2ccco2)s1,-13%,-1%,-29%,-4,-6%,-2%
COc1cc([C@H](O)C(=O)O)ccc1O,nt,nt,nt,nt,nt,-2%[1.9 µM]
CC(=O)c1c2c3c(cccc3n(C)c1=O)C(=O)c1ccccc1-2,nt,nt,nt,2,nt,nt
O=C(c1ccc(F)cc1)C(CN1CCOCC1)c1ccccc1 (centres undefined),-9%,3%,-2%,1,26%[9.22 µM],32µM*
Oc1ccc(/C=N\Nc2cc(N3CCOCC3)nc(N3CCOCC3)n2)c(O)c1,-6%,-3%,14µM*,-20,-28%,-4%[10 µM]
CCC(=O)N1CCc2cc(Br)cc(S(=O)(=O)N3CCC(C(=O)Nc4cccc(C)c4)CC3)c21,2%,?,nt,nt,nt,nt

# High-throughput results (PubChem BioAssay)
